AmpC inh detg – blocks E. coli AmpC beta-lactamase in detergent assay; P00811; AmpC hydrolysis of nitrocefin, absorbance 480 nm, 0.01% Triton; Potency, µM (top dose mostly 114 µM), for inactives: at the top dose activity change, negative = inhibition, actives largely listed as inhibitors; hit rate 0.041% among 370,000;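 also: potency is read from the fitted curve at half-maximal effect; 0% = no-compound wells and -100% = no-enzyme wells; nearly all actives have a fitted effect of over 25% in size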
Target sequence (P00811 whole entry, looked up): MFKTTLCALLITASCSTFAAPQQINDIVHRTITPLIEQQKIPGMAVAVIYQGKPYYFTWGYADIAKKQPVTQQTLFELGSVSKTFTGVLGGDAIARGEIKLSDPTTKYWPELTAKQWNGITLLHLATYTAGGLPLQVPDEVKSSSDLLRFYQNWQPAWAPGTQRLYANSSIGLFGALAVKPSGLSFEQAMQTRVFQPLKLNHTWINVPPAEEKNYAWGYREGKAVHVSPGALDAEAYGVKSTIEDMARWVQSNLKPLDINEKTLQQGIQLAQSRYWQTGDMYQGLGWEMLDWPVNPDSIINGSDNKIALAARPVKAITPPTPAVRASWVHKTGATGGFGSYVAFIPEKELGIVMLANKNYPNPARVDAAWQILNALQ
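AmpC (5.3 nM in the dispensed reagent) in 20 mM phosphate pH 7.0 with 0.01% (detergent screen) or 0.0001% Triton X-100 was preincubated with compounds for 15 min at room temperature. Nitrocefin was then added from an 800 uM solution, and hydrolysis was followed at 480 nm.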
AmpC no deterg – inhibitors of E. coli AmpC beta-lactamase without detergent | AmpC nitrocefin hydrolysis, absorbance 480 nm, 0.0001% Triton | Potency, µM (doses to about 57.1 µM), inactives show top-dose activity change, negative = inhibition, usual class: inhibitors | hit rate 0.52% among 330,000;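 also: potency is read from the fitted curve at half-maximal effect; plate controls were no compound for no effect and no enzyme for full effect; nearly all actives have a fitted effect of over 20% in size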
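20 mM phosphate pH 7.0 + 0.01% (detergent screen) or 0.0001% Triton X-100; 5.3 nM AmpC reagent; cpd preinc 15 min RT; nitrocefin (800 uM stock) to start; A480 q20 s × 4 min; Activity was normalised to no-enzyme and no-compound control wells.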
Pf growth 96h – inhibits malaria parasite growth, 96 h. P. falciparum luciferase reporter growth, 96 h. Potency, µM (highest dose often 28.7 µM), without a hit: at the top dose activity change, negative = inhibition, usual class: inhibitors. hit rate 6.9% among 320,000; also: potency is read from the fitted curve at half-maximal effect; % is scaled to controls: 0 for no effect and ±100 for the full control effect
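P. falciparum expressing integrated firefly luciferase grown in erythrocytes (2% hematocrit, 0.05% parasitemia final) with compounds for 96 hours at 37 C, 5% CO2. Growth inhibition read as loss of luminescence after adding luciferase detection reagent.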
Sm TGR inh – inhibitors of Schistosoma mansoni thioredoxin glutathione reductase | Potency, µM (top dose mostly 114 µM), for inactives: top-dose activity change, negative = inhibition, usual class: inhibitors | hit rate 3% among 360,000 | purified TGR, DTNB reduction, TNB absorbance 405 nm | Q962Y6; also: potency is read from the fitted curve at half-maximal effect; % is scaled to controls: 0 for no effect and ±100 for the full control effect; nearly all actives have a fitted effect of over 60% in size
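First, TGR (20 nM dispensed) and NADPH were mixed with compound. Second, a 15 min room-temperature incubation followed. Third, further NADPH and then DTNB were added to start the reaction. Finally, TNB absorbance was monitored kinetically.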
SARS PLpro yeast-1 – inhibitors of SARS-CoV papain-like protease in yeast; S. cerevisiae expressing SARS-CoV PLpro, growth rescue; Potency, µM (doses to about 32.9 µM), inactives show at the highest dose activity, positive = growth rescue, most hits filed as activators; hit rate 0.19% among 330,000; AID 485353; calls by dose curve; also: potency is read from the fitted curve at half-maximal effect; 0% is about no effect; nearly all actives have a fitted effect of over 55% in size
Pf growth 48h – P. falciparum growth inhibition at 48 hours (one generation); P. falciparum luciferase growth in erythrocytes, 48 h; Potency, µM (doses to about 28.7 µM), without a hit: top-dose activity change, negative = inhibition, most hits filed as inhibitors; hit rate 5.9% among 310,000; also: potency is read from the fitted curve at half-maximal effect; % is scaled to controls: 0 for no effect and ±100 for the full control effect
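Read-out is firefly luciferase luminescence from an integrated reporter in P. falciparum, so falling signal marks reduced parasite growth. Infected erythrocytes were at 2% hematocrit and 0.1% parasitemia (final) in Albumax-supplemented RPMI 1640.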
SARS PLpro yeast-2 – Rescues yeast growth by inhibiting SARS-CoV PLpro; shares compounds with SARS PLpro yeast-1; yeast expressing SARS-CoV PLpro, growth phenotype rescue; calls only; hit rate 19% among 1,000; call rule not given here
An asterisk follows results filed as active; i = inactive; ? = inconclusive; nt = not tested or not shown; + = active, no number; [ ] = remark or other dose. Rows were chosen to be rich in hits. Some 12% of all compounds tested hit in one or more screens of this group. Unless noted, calls follow the shape of the dose curve; as a rule, active = well fitted curve in the direction sought with a large enough effect; inconclusive = small, poorly fitted or top-dose-only effect, or another doubt; inactive = no such curve, though single readings can be large; an effect the other way counts as inactive or inconclusive.

SMILES	AmpC inh detg	AmpC no deterg	Pf growth 96h	Sm TGR inh	SARS PLpro yeast-1	Pf growth 48h	SARS PLpro yeast-2
Cc1ccc(Cl)cc1NC(=O)c1ccc(NC(=O)N2CCSc3ncccc32)cc1	-3.4%	nt	nt	0.0%	nt	nt	nt
Cc1cc(NC(=O)CSc2nnc(-c3ccccc3Cl)o2)no1	-2.6%	-32.7%	4.0%	3.3%	1.1%	-17.8%	nt
O=C(CN1C(=O)CC(c2ccco2)Sc2ccccc21)Nc1ccc(Br)cc1 (centres undefined)	3.7%	nt	nt	-8.2%	nt	nt	nt
O=C(O)c1ccc(CNCc2ccc(Cl)cc2Cl)cc1	?	-26.9%	nt	-6.1%	3.8%	-2.7%	nt
CCNc1ccccc(-c2ccc3ccccc3n2)c1=O	-4.8%	-22.7%	305.9%	-35.8%	11.2µM*	215.3%	i
Cc1ccsc1C(=O)N1CCCC(N2CCN(c3cccc(Cl)c3)CC2)C1 (centres undefined)	0.1%	-0.6%	19.5%	1.1%	5.0%	38.3%	nt
CC1(C)OC2C(CO)OC(n3cnc4c(=S)nc[nH]c43)C2O1 (centres undefined)	2.6%	-0.7%	7.6%	-12.7%	0.6%	-5.0%	nt
O=C(CN1CCN(c2ccccc2F)CC1)Nc1cccnc1Cl	?	-0.7%	2.7%	-0.3%	-0.2%	494.5%	nt
CCSCCOC(=O)C1=C(C)NC(=O)NC1c1cc(OC)ccc1OC (centres undefined)	-3.2%	-7.0%	16.5%	-1.6%	?	2.1%	i
Cc1ccc(N2CC(NC(=O)C3CCCC3)CC2=O)cc1 (centres undefined)	0.5%	nt	nt	0.6%	nt	nt	nt
CCOC(=O)CN(Cc1ccccc1)C(C(=O)NC1CCCCC1)c1ccc(C)cc1 (centres undefined)	-8.5%	nt	nt	2.5%	nt	nt	nt
Cc1ccc(-c2cc(=O)c3cc(F)ccc3[nH]2)cc1	-6.0%	-7.7%	10.4µM*	1.0%	?	?	i
O=C(NC(c1ccc(Cl)cc1)c1cc(Cl)c2cccnc2c1O)c1cccnc1 (centres undefined)	-3.3%	-1.4%	46.0%	-11.4%	2.51µM*	1.17µM*	i
Cc1ccc(NC(=O)Cc2ccc(-n3c(C)nc4cccnc43)cc2)c(Cl)c1	-2.1%	nt	nt	-1.7%	nt	nt	nt
Cc1cccc(N(C)C(=O)C2CCN(S(=O)(=O)c3cccc4nonc34)CC2)c1	2.1%	nt	nt	-5.3%	nt	nt	nt
Cc1ncc(C23CC4CC(CC(C4)C2)C3)[nH]1	-14.5%	-19.3%	39.1%	-9.0%	12.6µM*	-16.5%	i
Cc1ccsc1CN(C(=O)c1ccccc1)C1CCS(=O)(=O)C1 (centres undefined)	4.1%	1.8%	6.1%	1.4%	-4.8%	2.8%	nt
CCCCOc1ccc(C(=O)NCC(=O)NC2CC2)cc1	0.0%	-15.2%	29.9%	-5.0%	11.2µM*	5.0%	i
CN1CCc2nc3sc(C(=O)Nc4ccccc4C(F)(F)F)c(N)c3cc2C1	1.3%	nt	nt	-8.4%	nt	nt	nt
Cc1cc(-c2n[nH]c(=S)n2CC(C)C)cs1	-15.5%	-28.2%	-23.2%	5.5%	?	-17.0%	+
CC(C)C(=O)Nc1ccc2c(c1)nc(CCN1CCCCC1)n2C	-0.8%	-8.4%	41.2%	-10.2%	-2.8%	31.4%	nt
O=C(c1nc2ccccn2c1CNCCCn1ncc2ccccc21)N1CCOCC1	-0.2%	3.2%	?	0.0%	-0.6%	7.2%	nt
O=C(NCc1ccco1)c1ccc(Cl)c(S(=O)(=O)N2CCc3ccccc32)c1	-14.2%	-11.1%	?	-0.8%	?	?	i
Cc1cc(OCC(=O)NC(C)(C)C)ccc1Cl	-8.2%	-13.9%	-6.6%	-7.7%	?	44.7%	i
CN(C)c1ccc(/C=N\NC(=S)SCN2C(=O)C3CCC(C)(C2=O)C3(C)C)cc1 (centres undefined)	1.1%	-16.8%	?	?	12.6µM*	?	+
